Data as given in PubChem BioAssay (NCATS).
Several values for one entry are separate records, joined by “and”; a condition that tells them apart may be missing. Equal entries are not always repeated. Inconclusive results are not listed. Activity calls are given as the source filed them. Calls follow the shape of the dose curve; as a rule, active = well fitted inhibition curve with a large enough effect; inconclusive = small, poorly fitted or top-dose-only effect; inactive = flat fitted curve, though single readings scatter.

Key:
CRL-7250 = normal cell line; assay: Cytotoxic Profiling of Annotated Libraries Using Quantitative High-Throughput Screening (AID 1296008); conditions: Five cell lines viability, CellTiter-Glo ATP luminescence, 48-72 h; max response: stronger effect = lower value
How it was run: (§1)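 Compounds were pin-transferred onto cells and incubated 48 or 72 hr at 37 degree Celsius, 95% humidity. CellTiter-Glo was added, plates sat 10 min at room temperature, then ATP-coupled luminescence was imaged as the viability read-out.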

HEK293 = assay: as above; conditions: Five cell lines viability, CellTiter-Glo ATP luminescence, 48-72 h; max response: stronger effect = lower value
How it was run: as §1

HaCat = assay: as above; conditions: Five cell lines viability, CellTiter-Glo ATP luminescence, 48-72 h; max response: stronger effect = lower value
How it was run: as §1

KB-3-1 = assay: as above; conditions: Five cell lines viability, CellTiter-Glo ATP luminescence, 48-72 h; max response: stronger effect = lower value
How it was run: as §1

NIH3T3 = assay: as above; conditions: Five cell lines viability, CellTiter-Glo ATP luminescence, 48-72 h; max response: stronger effect = lower value
How it was run: as §1

MCC-13 = assay: qHTS assay to identify novel small-molecules to repurpose for Merkel cell carcinoma treatment (AID 1296009); conditions: MCC and control cell lines, CellTiter-Glo viability, 72 h; series mostly up to 46 µM
How it was run: (§2)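 Viability readout: ATP luminescence (CellTiter-Glo) after 72 hr drug exposure at 37 degree celsius. Dose-response format was 8 points for NPC and 11 points for MIPE; data normalized to in-plate controls.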

MCC-26 = assay: as above; conditions: MCC and control cell lines, CellTiter-Glo viability, 72 h; series mostly up to 46 µM
How it was run: as §2

HEK293T = assay: as above; conditions: MCC and control cell lines, CellTiter-Glo viability, 72 h; at 44.8 µM (top of the series)
How it was run: as §2
% is scaled to controls: 0 for no effect and ±100 for the full control effect; potency is read from the fitted curve at half-maximal effect.
Also: nearly all actives have a fitted effect of over 60% in size.

COc1ccc(-c2cc(=O)c3c(O)cc(O)cc3o2)cc1O
inactive: outcome (CRL-7250) | max response (HEK293) -3.68% | max response (HaCat) 3.57% | max response (KB-3-1) -19.6% | max response (NIH3T3) -2.97% | Potency (MCC-13) | Potency (MCC-26)

Cc1[nH]c(C=C2C(=O)Nc3ccc(S(=O)(=O)Cc4c(Cl)cccc4Cl)cc32)c(C)c1C(=O)N1CCC[C@H]1CN1CCCC1
active: Potency (HEK293) 23.5 µM
inactive: max response (CRL-7250) 1.44% | max response (HaCat) -4.31% | max response (KB-3-1) 1.95% | max response (NIH3T3) -20.1% | Potency (MCC-13) | Potency (MCC-26)

COc1ccc2cccc(CCNC(C)=O)c2c1
inactive: max response (CRL-7250) -2.32% | max response (HEK293) 4.38% | max response (HaCat) -1.39% | max response (KB-3-1) 2.52% | max response (NIH3T3) -3.32% | Potency (MCC-13) | Potency (MCC-26)

CC(C)(C)OC(=O)N[C@H]1CCCCCC=C[C@@H]2C[C@@]2(C(=O)NS(=O)(=O)C2CC2)NC(=O)[C@@H]2C[C@@H](OC(=O)N3Cc4cccc(F)c4C3)CN2C1=O
inactive: max response (CRL-7250) -21.2% | max response (HEK293) 3.03% | max response (HaCat) -10.7% | max response (KB-3-1) 5.38% | max response (NIH3T3) -0.939% | Potency (MCC-13) | Potency (MCC-26)

CCN(CC)CCOc1ccc(C(=C(Cl)c2ccccc2)c2ccccc2)cc1
inactive: max response (CRL-7250) -5.74% | outcome (HEK293) | max response (HaCat) -8.22% | outcome (KB-3-1) | max response (NIH3T3) 2.62% | outcome (HEK293T) | Potency (MCC-13) | Potency (MCC-26)

O=C(CCc1ccc(O)cc1)c1c(O)cc(O)cc1O[C@@H]1O[C@H](CO)[C@H](O)[C@H](O)[C@H]1O
inactive: max response (CRL-7250) -9.67% | max response (HEK293) 1.98% | max response (HaCat) -1.37% | max response (KB-3-1) 1.32% | max response (NIH3T3) -7.96% | Potency (MCC-13) | Potency (MCC-26)

CN(C[C@@H]1COCCO1)S(=O)(=O)Nc1ccc2ccc3ncc(-c4cnn(C)c4)cc3c(=O)c2c1
inactive: Potency (MCC-13)
active: Potency (CRL-7250) 469 nM | Potency (HEK293) 4.18 µM and 6.51 µM | Potency (HaCat) 10.3 µM | Potency (KB-3-1) 7.43 µM | Potency (NIH3T3) 1.32 µM and 8.2 µM

CN(C)c1cc(NC(=O)CNC(C)(C)C)c(O)c2c1C[C@@H]1C[C@H]3[C@H](N(C)C)C(=O)C(C(N)=O)=C(O)[C@@]3(O)C(=O)C1=C2O
inactive: max response (CRL-7250) -28.8% | max response (HEK293) 4.51% | max response (HaCat) 1.33% | max response (KB-3-1) -10.5% | max response (NIH3T3) -1.41% | Potency (MCC-13) | Potency (MCC-26)

O=C(CCCCCCC(=O)Nc1ccccc1)NO
active: Potency (CRL-7250) 8.41 µM and 10.3 µM and 11.8 µM | Potency (HEK293) 5.96 µM and 8.33 µM | Potency (HaCat) 7.5 µM and 9.2 µM | Potency (KB-3-1) 7.31 µM and 5.8 µM and 9.35 µM | Potency (NIH3T3) 10.6 µM and 18.7 µM | Potency (MCC-13) 6.68 µM | Potency (MCC-26) 20.9 µM

OC[C@H]1O[C@@H](Oc2cc(O)cc(C=Cc3ccc(O)cc3)c2)[C@H](O)[C@@H](O)[C@H]1O
inactive: outcome (CRL-7250) | max response (HEK293) -2.18% | max response (HaCat) -6.02% | outcome (KB-3-1) | max response (NIH3T3) 2.83% | Potency (MCC-13) | Potency (MCC-26)

O=C1C[C@@H](c2ccc(O)cc2)Oc2cc(O)cc(O)c21
inactive: max response (CRL-7250) -1.31% | max response (HEK293) -0.968% | max response (HaCat) 2.46% | max response (KB-3-1) 7.82% | max response (NIH3T3) 1.63% | Potency (MCC-13) | Potency (MCC-26)

COC1CCC(N(C(=O)C2CCC(C)CC2)c2cc(C3=CCCCC3)sc2C(=O)O)CC1 (centres undefined)
inactive: max response (CRL-7250) -4.75% | max response (HEK293) -22.6% | max response (HaCat) -16% | max response (KB-3-1) -3.16% | max response (NIH3T3) -0.413% | Potency (MCC-13) | Potency (MCC-26)
